# From PubChem BioAssay
# Rows were chosen to be rich in hits. Some 4.7% of all compounds tested hit in one or more screens of this group.
# PfHsp90 yeast 2 – inhibits growth of yeast expressing Plasmodium falciparum Hsp90. S. cerevisiae expressing PfHsp90, BacTiter-Glo ATP, 48 h; yeast lacking PDR1 and PDR3 efflux regulators. inhibition, % at 9.4 µM. 0.32% of 310,000 active;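 active = every replicate shows inhibition above about 80%, whatever the replicate mean, limit read from the data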;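 also: 0% = DMSO neutral controls and 100% = 20 µM radicicol positive controls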
# TIM10 inh – TIM10 yeast growth inhibition; S. cerevisiae TIM10 strain growth, BacTiter-Glo luminescence, 24 h; 1.4% of 330,000 active; AID 463195; inhibition, % at 10 µM;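 active = inhibition of 40% or more at the single tested concentration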;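 also: wild-type TIM10 isogenic control strain grown at permissive 25 °C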
# tim23-1 inh – inhibits growth of tim23-1 mutant yeast; S. cerevisiae tim23-1 growth, BacTiter-Glo luminescence, 24 h; inhibition, % at 20 µM; 1.3% of 330,000 active;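 active = growth inhibition of the mutant yeast at or above 50%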;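 also: temperature-sensitive mutant grown at 25 °C; plate controls were DMSO-treated mutant yeast for no effect and medium wells lacking yeast for full effect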
# ATG4B inh – inhibitors of human ATG4B cysteine protease | AID 504462 | inhibition, % at 8.33 µM | 0.51% of 340,000 active | ATG4B cleavage of LC3-PLA2, NBD-HPC fluorescence, 1 h | Q9Y4P1; in the data active = inhibition above about 40%
# Target sequence (Q9Y4P1 whole entry, looked up): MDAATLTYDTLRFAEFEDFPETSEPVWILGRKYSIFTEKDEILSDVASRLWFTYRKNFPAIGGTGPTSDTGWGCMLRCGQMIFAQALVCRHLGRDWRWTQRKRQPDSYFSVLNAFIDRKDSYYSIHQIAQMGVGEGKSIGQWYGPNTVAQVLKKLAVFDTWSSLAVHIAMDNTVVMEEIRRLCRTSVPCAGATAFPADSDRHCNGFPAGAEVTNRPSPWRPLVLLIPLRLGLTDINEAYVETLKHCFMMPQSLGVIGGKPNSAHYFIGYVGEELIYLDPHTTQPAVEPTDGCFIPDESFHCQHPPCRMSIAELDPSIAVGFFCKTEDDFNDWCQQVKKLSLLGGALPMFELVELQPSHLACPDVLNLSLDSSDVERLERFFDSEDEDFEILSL
# SKKanGAS inh – blocks kanamycin growth of S. pyogenes SKKanGAS strain; BacTiter-Glo, 6 h; inhibition, % at 7.5 µM; 1.3% of 300,000 active; AID 1662;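 active = mean replicate score, as percent of positive control median, at least 50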;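 also: strain carries kanamycin resistance gene driven by streptokinase promoter and grows in 40 µg/ml kanamycin; loss of luminescence reflects streptokinase promoter inhibition or plain growth inhibition; 0% = median of DMSO wells and 100% = positive control at its reference dose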
# tim10-1 inh – tim10-1 yeast growth inhibition | S. cerevisiae tim10-1 ts strain growth, BacTiter-Glo, 24 h | AID 463190 | 2.2% of 330,000 active | inhibition, % at 20 µM;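 active = inhibition of at least 40%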;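 also: mutant grown at 25 °C; 0% = DMSO wells with yeast and 100% = wells holding no yeast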
# tim10-1 conf – confirmation of tim10-1 mutant yeast growth inhibitors; 56% of 7,400 active; inhibition, % at 20 µM; S. cerevisiae tim10-1 ts strain growth, BacTiter-Glo, 24 h; shares compounds with tim10-1 inh;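 active = inhibition of yeast growth at or above a set limit in either of two repeat tests at 20 µM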;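 also: tim10-1 mutant grown at permissive 25 °C to find synthetic lethal compounds; 0% = DMSO yeast wells and 100% = medium wells without yeast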
# * = called active by the depositor; / = no result given.
SMILES,PfHsp90 yeast 2,TIM10 inh,tim23-1 inh,ATG4B inh,SKKanGAS inh,tim10-1 inh,tim10-1 conf
COc1cc(C2C3=C(CC(C)(C)CC3=O)OC3=C2C(=O)CC(C)(C)C3)cc([N+](=O)[O-])c1O,-71,17,33,1,-1,41*,26
N#C/C(=C\c1ccc(N2CCOCC2)o1)c1ccccc1,-25,23,36,-12,-6,34,/
CSc1cccc(NC(=O)C2CCCN(c3ncnc4c3nc3n4CCCCC3)C2)c1 (stereo not given),3,9,38,-4,12,48*,4
O=C(Nc1ccc2ccccc2c1)c1ccc(Cl)cc1Cl,-28,12,24,0,32,38,/
Cc1ccc(CC2CC(=O)N(c3nc4ccccc4s3)C2=O)cc1 (stereo not given),-33,21,49,-10,7,6,/
CCN(CC)C(=S)NC(=O)c1ccc(Cl)cc1Cl,2,2,38,2,2,21,/
Nc1nc(SCC(=O)Nc2ccc(C(F)(F)F)cc2)[nH]c(=O)c1NC(=O)c1ccc(F)c(F)c1,10,-13,-5,5,4,-7,/
O=C1N/C(=C/c2ccc(N3CCOCC3)o2)C(=O)N1c1cccc(Cl)c1,-20,4,18,-20,8,43*,36*
CCCC(=O)C1=C(O)C(C(=O)OC)C(C)(C)CC1=Nc1ccc(N)cc1 (stereo not given),/,17,28,-8,-1,42*,28
COc1cc(C=C(c2nc3ccccc3s2)c2nc3ccccc3s2)ccc1O,4,35,28,24,18,51*,39*
CC1CN(c2nc(-c3ccccc3)nc3ccccc23)CC(C)O1 (stereo not given),1,11,43,-14,-5,30,/
CCc1ccc(/C=C2\Oc3cc(OC(=O)N4CCOCC4)ccc3C2=O)cc1,49,29,27,-9,3,50*,18
CC(C)(C)C(=O)NC(=S)NNC(=O)c1ccncc1,-28,6,-15,-7,-3,15,/
Cc1cc(=O)n2c3c(sc2n1)C(=O)N(Cc1ccccc1)C3=O,/,21,29,/,-1,40*,34*
COC(=O)c1ccc(NC(=O)c2cnc3scc(C)n3c2=O)cc1,/,1,-4,/,1,-3,/
O=S(=O)(c1ccc(Br)cc1)N1CCCC1,2,0,20,-3,-1,13,/
CCOP(=O)(OCC)C(Nc1cc(Cl)cc(Cl)c1)c1cccc(O)c1 (stereo not given),-10,-13,17,1,-8,21,/
Cc1ccccc1C(=O)O/N=C(\N)c1ccc([N+](=O)[O-])cc1,-10,34,49,10,2,53*,62*
CCCNC(=O)C12CCC(C)(c3nc4cc(C)c(C)cc4nc31)C2(C)C (stereo not given),21,22,41,0,/,42*,26
Cc1cc(C)c2nc(N3CCCN(C(=O)c4ccco4)CC3)c(C#N)cc2c1,17,23,37,3,-1,47*,32*
O=C(CCCO)CCCCCCCCC[C@H]1N[C@H](CO)[C@@H](O)[C@@H]1O,26,0,15,0,0,9,/
CC(C)OCCCn1c(=S)[nH]c2ccc(N3CCOCC3)cc2c1=O,/,15,7,-11,2,45*,6
COC(=O)c1c(-c2ccc(Br)cc2)noc1N,/,31,16,-14,-4,46*,29
COc1cc(C(C[N+](=O)[O-])c2c(C)cc3ccccn23)ccc1O (stereo not given),17,26,32,-9,5,27,/
O=C(NNC(=S)Nc1ccc(Br)cc1)c1ccccc1Br,-22,36,33,5,7,46*,28
SMILES,PfHsp90 yeast 2,TIM10 inh,tim23-1 inh,ATG4B inh,SKKanGAS inh,tim10-1 inh,tim10-1 conf
CSCCC(NC(=O)c1ccccc1Br)C(=O)NC(C)CCc1ccccc1 (stereo not given),1,4,1,-1,4,76*,0
Cc1ccc(-n2nc(C)c(C(=O)Nc3cccc(C(=O)NC4CC4)c3)n2)c(C)c1,-7,15,28,0,/,44*,18
CCOC(=O)c1c(OCC)[nH]c2c1cc(O)c1ccccc12,-4,37,41,22,34,43*,41*
COCCNC(=O)C1CCN(C(=O)c2cc3sccc3n2Cc2ccc(F)cc2)CC1,-18,26,5,0,-3,24,/
Cc1nc2ccccc2n1C1CCN(CC(=O)Nc2ccccc2Br)CC1,5,39,34,-22,9,35,/
CCN(Cc1nc(-c2ccccc2)no1)C(=O)c1ccc2c(c1)OCO2,10,-24,1,-11,-2,-10,/
CC(C)(C)NC(=O)NC(=O)COC(=O)CNC(=O)c1cccc(F)c1,-2,-11,-4,1,-17,-1,/
Cc1ccc(OCCN(C)C)c([N+](=O)[O-])c1,-5,10,1,2,-1,4,/
CCCCn1c(SCc2nc(N)nc(Nc3ccccc3C)n2)nc2ccccc2c1=O,5,17,34,24,17,32,/
COC(=O)c1[nH]c2ccc(Br)cc2c1NC(=O)CN1CCCc2ccccc21,-18,23,35,8,29,46*,34*
CCCCCn1c(SCCc2ccccc2)nc2c1c(=O)[nH]c(=O)n2C,-42,2,11,-2,5,19,/
COc1ccccc1C(=O)NCCC(=O)N1CCCC(C(F)(F)F)C1 (stereo not given),-18,-3,3,-4,0,-7,/
C/C(=N\NC(=S)Nc1c(C)cccc1C)c1ccc(OC(F)F)cc1,-13,32,17,-12,13,43*,41*
COCCCNC(=O)c1cc2c(=O)n(C)c3ccccc3c2n1C,13,8,4,-4,-3,2,/
CCOC(=O)N1CCN(Cc2cc(=O)oc3ccc4ccccc4c23)CC1,3,25,35,-4,-8,30,/
CCOC(=O)c1oc2nc(C(C)C)c3c(c2c1N)CC(C)(C)OC3,-47,29,35,-11,/,25,/
c1ccc(Nc2ncnc3sccc23)cc1,17,13,12,-4,1,-4,/
